Reference: PubChem BioAssay (Tox21)
Results filed as inconclusive are left out. The source made the active and inactive calls. Unless noted, the call rests on the fitted dose curve; in most records, active means well fitted curve in the direction sought with a large enough effect in the repeat runs; inconclusive means weak or mixed curves; inactive means no such curve, though single readings can be large; an effect the other way counts as inactive or inconclusive.

What was measured:
[1] = qHTS assay to identify small molecule antagonists of the vitamin D receptor (VDR) signaling pathway - cell viability counter screen (AID 743225); further: on the % scale 0 is the no-effect control and ±100 the full control effect; nearly all actives have a fitted effect of over 50% in size
Procedure, shortened: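 VDR-UAS-bla HEK 293T cells were plated and incubated 4 h at 37C, then dosed with compound plus 3 nM (final) 1-alpha,25-dihydroxyvitamin D3 for 16 h. After the 2 h beta-lactamase read, viability in the same wells was read as CellTiter-Glo luminescence after 30 min at room temperature.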

[2] = qHTS assay to identify small molecule agonists of the NFkB signaling pathway (AID 1159509; active means well fitted curve in the direction sought with a large enough effect in the signal ratio in the repeat runs, not every such curve was filed as active; the % refers to the signal ratio; further: series mostly up to about 61 µM; on the % scale 0 is the no-effect control and ±100 the full control effect)
Procedure, shortened: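 Agonist activity was read as beta-lactamase-driven FRET change (460 and 530 nm emission, 405 nm excitation) following 1.5 hr substrate loading at room temperature. Beforehand, ME-180 NFkB-bla reporter cells were treated with compounds for 5 hr at 37 C.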

[3] = qHTS assay to identify small molecule agonists of the NFkB signaling pathway - cell viability counter screen (AID 1159515; calls by dose curve; further: series mostly up to about 61 µM; on the % scale 0 is the no-effect control and ±100 the full control effect; nearly all actives have a fitted effect of over 55% in size)
Procedure, shortened: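 Counter screen run alongside the NFkB-bla agonist assay: ME-180 reporter cells exposed to compounds for 5 hr, then lysed with CellTiter-Glo in the same wells. Luminescence, read after 30 min, reflects viable cells.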

[4] = qHTS assay to identify small molecule agonists of the endoplasmic reticulum stress response signaling pathway - cell viability counter screen (AID 1159517; calls by dose curve;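 further: HeLa cells carrying an ER stress response element beta-lactamase reporter; series mostly up to about 61 µM; on the % scale 0 is the no-effect control and ±100 the full control effect; nearly all actives have a fitted effect of over 50% in size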)
Procedure, shortened: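 ESRE-bla HeLa cells (1,500/well) were plated overnight at 37 C and exposed to compounds for 5 hr. After the 2 hr beta-lactamase substrate read, CellTiter-Glo went into the same wells, and luminescence was read after 30 min at room temperature.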

[5] = qHTS assay to identify small molecule antagonists of the retinoid-related orphan receptor gamma (ROR-gamma) signaling pathway - cell viability counter screen (AID 1159520); further: on the % scale 0 is the no-effect control and ±100 the full control effect; nearly all actives have a fitted effect of over 50% in size
Procedure, shortened: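 Cytotoxicity was read from cellular ATP (CellTiter-Glo luminescence) after 16 hr at 37 C with 1 uM doxycycline induction. The inducer was added 2 hr after compound transfer to Tet-on ROR gamma CHO cells.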

[6] = target: Nuclear receptor ROR-gamma (Homo sapiens) (UniProt P51449); test: qHTS assay to identify small molecule antagonists of the retinoid-related orphan receptor gamma (ROR-gamma) signaling pathway (AID 1159521;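 further: CHO cells with doxycycline inducible ROR-gamma driving an RORE luciferase reporter; top concentration of the series differs between compounds; on the % scale 0 is the no-effect control and ±100 the full control effect; nearly all actives have a fitted effect of over 50% in size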)
Procedure, shortened: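 Tet-on ROR-gamma CHO cells with ROR response element-luciferase reporter; compounds added 2 hr before 1 uM doxycycline induction, then 16 hr at 37 C. Antagonism scored as decreased ONE-Glo luminescence.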

[7] = qHTS assay to identify small molecule agonists of the AP-1 signaling pathway - cell viability counter screen (AID 1159525; calls by dose curve; further: nearly all actives have a fitted effect of over 55% in size)
Procedure, shortened: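 Intracellular ATP by Cell Titer Glo luminescence (30 min, RT) in the same ME-180 AP-1-bla wells after the 5 h compound exposure at 37 °C. Normalised to tetra n-octyl ammonium bromide and DMSO controls.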

[8] = qHTS assay to identify small molecule agonists of the AP-1 signaling pathway (AID 1159526; calls by dose curve; further: on the % scale 0 is the no-effect control and ±100 the full control effect)
[9] = target: Retinoic acid receptor RXR-alpha (Homo sapiens) (UniProt P19793); test: qHTS assay to identify small molecule agonists of the RXR signaling pathway (AID 1159527; calls by dose curve; further: nearly all actives have a fitted effect of over 35% in size; further: potency means the concentration at half of the fitted maximal effect)
Procedure, shortened: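 GeneBLAzer RXR-alpha-UAS-bla HEK 293T cells in 2% charcoal-stripped FBS medium were exposed to compounds for 16 hr at 37 C in agonist mode. Beta-lactamase reporter read as 460/530 nm FRET ratio after 2 hr substrate loading.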

[10] = qHTS assay to identify small molecule antagonists of the retinoid acid receptor (RAR) signaling pathway - cell viability counter screen (AID 1159551); further: on the % scale 0 is the no-effect control and ±100 the full control effect; nearly all actives have a fitted effect of over 35% in size
Procedure, shortened: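 Measured by luminescent ATP detection, viability reflects C3RL4 cells treated 6 h at 37 C with test chemicals in the presence of 1 uM (final) retinol.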

[11] = qHTS assay to identify small molecule agonists of the vitamin D receptor (VDR) signaling pathway - cell viability counter screen (AID 743224)
Procedure, shortened: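 Counter screen for cytotoxicity: VDR-bla cells at 2,000 cells/well, 16 h compound exposure, then CellTiter-Glo luminescence after the beta-lactamase measurement.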

[12] = qHTS assay to identify small molecule antagonists of the retinoic acid receptor (RAR) signaling pathway (AID 1159552)
Procedure, shortened: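 Retinol signaling pathway inhibitors screened in C3RL4 RARE-luciferase reporter cells seeded overnight at 37 C, then compounds added with 1 uM (final) retinol as pathway substrate. After 6 hr at 37 C, luciferase luminescence read after 30 min at room temperature.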

[13] = qHTS assay to identify small molecule agonists of the RXR signaling pathway - cell viability counter screen (AID 1159529)
Procedure, shortened: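 RXR-alpha-UAS-bla HEK 293T cells in medium with 2% charcoal-stripped FBS were pre-incubated 5 hr, then compound-treated 16 hr at 37 C. Viability was read by CellTiter-Glo luminescence in the same wells as the beta-lactamase assay, with tetraoctyl ammonium bromide as positive control.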

[14] = qHTS assay to identify small molecule agonists of the retinoic acid receptor (RAR) signaling pathway (AID 1159553); further: potency means the concentration at half of the fitted maximal effect
Procedure, shortened: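 6 hr compound exposure (DMSO vehicle) of overnight-plated C3RL4 RARE-luc cells at 37 C; luminescence quantified after 30 min RT with luciferase reagent.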

[15] = qHTS assay to identify small molecule antagonists of the estrogen related receptor (ERR) signaling pathway - cell viability counter screen (AID 1224818); further: series mostly up to about 46 µM; on the % scale 0 is the no-effect control and ±100 the full control effect
Procedure, shortened: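 Compounds dissolved in DMSO were applied to ERR cells seeded at 2,000 per well 6 h earlier. Cell viability followed 17.5 h later via 30-min CellTiter-Fluor fluorescence.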

[16] = qHTS assay to identify small molecule antagonists of the estrogen related receptor signaling pathway with the pleiotropic PPARgamma coactivator (PGC) cell viability counter screen (AID 1224822; further: series mostly up to about 46 µM; on the % scale 0 is the no-effect control and ±100 the full control effect)
Procedure, shortened: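 Counter screen for cell viability: PGC/ERR cells, 6 h pre-incubation after plating, 17.5 h compound exposure at 37 C, fluorescence from CellTiter-Fluor after 30 min.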

Sequence of Retinoic acid receptor RXR-alpha (Homo sapiens) (P19793 whole entry, looked up): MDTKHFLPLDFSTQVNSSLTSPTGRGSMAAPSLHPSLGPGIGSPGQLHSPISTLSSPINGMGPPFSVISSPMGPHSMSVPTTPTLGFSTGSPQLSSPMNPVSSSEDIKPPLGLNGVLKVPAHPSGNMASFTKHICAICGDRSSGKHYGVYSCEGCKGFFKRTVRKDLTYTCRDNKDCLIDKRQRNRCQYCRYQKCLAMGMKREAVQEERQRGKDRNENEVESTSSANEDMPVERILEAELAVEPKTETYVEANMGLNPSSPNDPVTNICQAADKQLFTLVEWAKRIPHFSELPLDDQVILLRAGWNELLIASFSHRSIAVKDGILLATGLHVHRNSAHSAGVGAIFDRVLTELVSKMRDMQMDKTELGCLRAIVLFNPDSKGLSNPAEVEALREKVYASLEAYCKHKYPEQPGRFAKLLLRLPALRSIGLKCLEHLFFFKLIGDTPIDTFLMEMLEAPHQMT

CC(=O)OCCC(C)CC(C)(C)C (configuration not stated)
inactive: Potency [1] | outcome [2] | Potency [3] | Potency [4] | Potency [5] | Potency [6] | Potency [7] | outcome [8] | Potency [10]
active: Potency [9] 11 µM

CC(=O)NCCO
inactive: Potency [11] | Potency [1] | outcome [2] | Potency [3] | Potency [4] | Potency [5] | Potency [6] | Potency [7] | outcome [8] | Potency [10] | Potency [12]

C=Cc1ccc(OC(C)=O)cc1
inactive: Potency [11] | Potency [1] | outcome [2] | Potency [3] | Potency [4] | Potency [5] | Potency [6] | Potency [7] | outcome [8] | Potency [13] | Potency [10] | Potency [12] | Potency [14]

CCO[Si](C)(CCCOCC1CO1)OCC (configuration not stated)
inactive: Potency [11] | Potency [1] | outcome [2] | Potency [3] | Potency [4] | Potency [5] | Potency [6] | Potency [7] | outcome [8] | Potency [9] | Potency [13] | Potency [10] | Potency [12] | Potency [14]

O=C(O)/C=C/c1ccc(O)c(O)c1
inactive: Potency [1] | outcome [2] | Potency [3] | Potency [4] | Potency [5] | Potency [6] | Potency [7] | outcome [8] | Potency [13] | Potency [10] | Potency [12] | outcome [15] | outcome [16]

COc1ccc(CCN(C)CCCN2CCc3cc(OC)c(OC)cc3CC2=O)cc1OC
inactive: Potency [11] | Potency [1] | outcome [2] | Potency [3] | Potency [4] | Potency [5] | Potency [6] | Potency [7] | outcome [8] | Potency [9] | Potency [13] | Potency [10] | Potency [12]

CC1=CC[C@@H]2C[C@H]1C2(C)C
inactive: activity change, negative = cytotoxicity [11] 3.15% [at 13.2 µM] | viability change, negative = cytotoxic [1] -2.02% [at 15.1 µM] | activation [2] -0.527% [at 15.1 µM] | activity, negative = cytotoxic [3] 15.3% [at 15.1 µM] | activity change, negative = cytotoxicity [4] 30.1% [at 15.1 µM] | activity, negative = cytotoxicity [5] 2.52% [at 19 µM] | activity change, negative = inhibition [6] -7.14% [at 19 µM] | viability change, negative = cytotoxic [7] 0.876% [at 15.8 µM] | activation [8] 4.37% [at 15.8 µM] | activity change, negative = cytotoxicity [13] -11.8% [at 15.8 µM] | activity change, negative = cytotoxicity [10] -0.147% [at 19 µM] | activity, negative = inhibition [12] 70.7% [at 19 µM]

CSSc1ccoc1C
inactive: Potency [11] | Potency [1] | outcome [2] | Potency [3] | Potency [4] | Potency [5] | Potency [6] | Potency [7] | outcome [8] | Potency [9] | Potency [10] | Potency [12]

CC(C(=O)O)c1ccc(C(=O)c2cccs2)cc1 (configuration not stated)
inactive: Potency [11] | Potency [1] | outcome [2] | Potency [3] | Potency [4] | Potency [5] | Potency [6] | Potency [7] | outcome [8] | Potency [9] | Potency [13] | Potency [10] | Potency [12] | Potency [14]

Oc1cccc2[nH]ccc12
inactive: Potency [11] | Potency [1] | outcome [2] | Potency [3] | Potency [4] | Potency [5] | Potency [6] | Potency [7] | outcome [8] | Potency [9] | Potency [10] | Potency [12] | Potency [14]

O=C1c2ccccc2C(=O)c2c(O)ccc(O)c21
inactive: outcome [2] | Potency [3] | Potency [4] | Potency [5] | Potency [6] | Potency [7] | outcome [8] | Potency [9] | Potency [13] | Potency [10] | Potency [12] | Potency [14]

COc1cc(S(=O)(=O)Nc2ccccc2)c(OC)cc1N
inactive: Potency [11] | outcome [2] | Potency [3] | Potency [4] | Potency [5] | Potency [6] | Potency [7] | outcome [8] | Potency [9] | Potency [13] | Potency [10] | Potency [12] | Potency [14]

CCOC(=O)c1ccc(NC(=O)CN2CCCCC2)cc1
inactive: Potency [11] | Potency [1] | outcome [2] | Potency [3] | Potency [4] | Potency [5] | Potency [6] | Potency [7] | outcome [8] | Potency [13] | Potency [10]
active: Potency [14] 21.1 µM

O=C(O)c1ccc(O)cc1O
inactive: Potency [11] | Potency [1] | outcome [2] | Potency [3] | Potency [4] | Potency [5] | Potency [6] | Potency [7] | outcome [8] | Potency [13] | Potency [10] | Potency [12] | Potency [14]

CNc1c2c(nn1C)CCCC2
inactive: Potency [11] | Potency [1] | outcome [2] | Potency [3] | Potency [4] | Potency [5] | Potency [6] | Potency [7] | outcome [8] | Potency [9] | Potency [13] | Potency [10] | Potency [12]

CCCC(=O)OC(=O)CCC
inactive: Potency [11] | Potency [1] | outcome [2] | Potency [3] | Potency [4] | Potency [5] | Potency [6] | Potency [7] | outcome [8] | Potency [13] | Potency [10] | Potency [12]

CCN(CC)c1cccc(O)c1
inactive: Potency [11] | Potency [1] | outcome [2] | Potency [3] | Potency [4] | Potency [5] | Potency [6] | Potency [7] | outcome [8] | Potency [9] | Potency [10] | Potency [12] | Potency [14]

Cc1oc(=O)oc1COC(=O)[C@@H]1N2C(=O)[C@@H](NC(=O)[C@H](N)c3ccccc3)[C@H]2SC1(C)C
inactive: Potency [11] | Potency [1] | outcome [2] | Potency [3] | Potency [4] | Potency [5] | Potency [6] | Potency [7] | outcome [8] | Potency [9] | Potency [10]

CCC(=O)OCc1ccc(OC)cc1
inactive: Potency [11] | outcome [2] | Potency [3] | Potency [4] | Potency [5] | Potency [6] | Potency [7] | outcome [8] | Potency [13] | Potency [10] | Potency [12] | Potency [14]

CCCCCCCCCCCCCCN(C)C
inactive: Potency [1] | outcome [2] | Potency [3] | Potency [4] | activity, negative = cytotoxicity [5] 0.214% [at 19 µM] | activity change, negative = inhibition [6] -1.54% [at 19 µM] | viability change, negative = cytotoxic [7] 1.48% [at 15.8 µM] | activation [8] -14.8% [at 15.8 µM] | activity change, negative = cytotoxicity [13] 0.892% [at 15.8 µM] | activity change, negative = cytotoxicity [10] 0.962% [at 19 µM] | activity, negative = inhibition [12] -4.35% [at 19 µM]
